Results filed as inconclusive are left out. A number with no mark means an inactive call. Active and inactive are the calls of the source. The call rests on the fitted dose curve; in most records, active means well fitted inhibition curve with a large enough effect; inconclusive means small, poorly fitted or top-dose-only effect; inactive means no such curve, though single readings can be large or run the other way.
Assay: Primary qHTS for inhibitors of La Crosse Virus (LACV) - induced cell death in SH-SY5Y cells (AID 1508616);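 further: top concentration of the series differs between compounds; 0% = infected DMSO wells and 100% = uninfected DMSO wells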
Conditions: SH-SY5Y LACV cytopathicity rescue, ATP luminescence, 6 d; series mostly up to 4.29 µM
From the text: Assay Provider: Karin Peterson Ph.D.
National Institute of Allergy and Infection Diseases, National Institute of Health
La Crosse Virus (LACV) is a California serogroup mosquito-borne arbovirus, family Peribunyaviridae, which is an endemic pathogen in North America and can induce a rare, life-threatening neurological disease in children. LACV was first isolated in the early 1960s, from a summer "rural encephalitis" case in La Crosse, Wisconsin, USA. Since then, LACV encephalitis cases have been found in more than twenty states, with most cases in the Mississippi and Ohio River basins. The life cycle of LACV is maintained between the vector, the eastern tree-hole mosquito Aedes triseriatus, and vertebrate hosts including eastern gray squirrels (Sciurus carolinensis) and chipmunks (Tamiasstriatus grinseus). […] Most LACV infections in humans are asymptomatic or induce mild clinical symptoms of fever, headache, lethargy and vomiting. However, in some cases LACV can cause severe neuroinvasive disease, including encephalitis, meningitis, and meningoencephalitis, requiring hospitalization. To date, there is neither a licensed vaccine nor a Food and Drug Administration (FDA) approved antiviral therapy available to prevent or treat LACV encephalitis. The primary treatment for viral encephalitis is palliative care due to the lack of therapeutics. In the current study, we conducted a screen of 4,096 FDA approved and bioactive small molecules against LACV, by screening for rescue of LACV-induced cell death in SH-SY5Y cells.
LACV-induced cytopathicity assay
SEQUENCE No. (1,2, 3, etc.); […] (e.g., Cells, Incubation, Reagent, etc.); VALUE and DESCRIPTION.
1. Reagent; 2 uL; Cell solution.
3. Compounds; 23nL; Compound library
4. Reagent; 12 uL; LACV virus
6. Reagent; 24 uL; ATPLite (PerkinElmer)
7. Time; 5 min; Room temperature
8. Detection; Luminescence; View
NOTES (numbers refer to sequence above)
1. Seed 6000 SH-SY5Y cells (ATCC CRL-2266) in 2 microL/well media (DMEM/F12 10% FBS, 1x L-Glutamine, 1x Pyruvate, 1x NEAA, 1x Pen/Strep) in 384-well assay plates (tissue culture treated, white, solid bottom).
2. Incubate at 37 degrees C with 5% CO2 for 24 hr.
3. Dispense 23 nL/well compounds in DMSO via pin transfer.
4. Dispense 12 microL/well of LACV (LACV/human/1978) in media at 0.01 MOI.
5. Incubate at for 6 days at 37C 5% CO2
6. Dispense 24 microL/well of ATPLite 1step Luminescence assay system (PerkinElmer).
7. Incubate for 5 min at room temperature.
8. Read luminescence signal (Viewlux plate reader, PerkinElmer). Data was normalized with DMSO control wells containing LACV as 0%, and DMSO control wells without virus as 100%.

Row | Compound | outcome | activity change
1 | CC(=O)CCC(=O)O | inactive | –
2 | CCOc1nc2cccc(C(=O)O)c2n1Cc1ccc(-c2ccccc2-c2nn[nH]n2)cc1 | inactive | –
3 | COc1ccc2cc1Oc1ccc(cc1)C[C@H]1c3c(cc4c(c3Oc3cc5c(cc3OC)CCN(C)[C@@H]5C2)OCO4)CCN1C | inactive | –
4 | CC(=O)Oc1c(C)c(C)c2c(c1C)CC[C@@](C)(CCC[C@H](C)CCC[C@H](C)CCCC(C)C)O2 | inactive | –
5 | CCCCOC(=O)c1ccc(O)cc1 | inactive | –
6 | N[C@H]1C(O)O[C@H](CO)[C@@H](O)[C@@H]1O (stereo not given in full) | inactive | –
7 | CCCCC/C(C=O)=C\c1ccccc1 | inactive | –
8 | CC(C)(C(=O)O)c1ccc(C(O)CCCN2CCC(C(O)(c3ccccc3)c3ccccc3)CC2)cc1 (stereo not given) | inactive | –
9 | COc1ccc(Cl)cc1C(=O)NCCc1ccc(S(=O)(=O)NC(=O)NC2CCCCC2)cc1 | inactive | –
10 | Cc1cc(CC(=O)O)n(C)c1C(=O)c1ccc(Cl)cc1 | inactive | –
11 | CNC(=O)Oc1ccc2c(c1)[C@]1(C)CCN(C)[C@@H]1N2C | inactive | –
12 | Cc1cccc(Nc2cc(Cl)nc(SCC(=O)O)n2)c1C | inactive | –
13 | NC(=O)NC(=O)Cc1ccccc1 | inactive | –
14 | CC(=O)O[C@@]12CO[C@@H]1C[C@H](O)[C@@]1(C)C(=O)[C@H](O)C3=C(C)[C@@H](OC(=O)[C@H](O)[C@@H](NC(=O)OC(C)(C)C)c4ccccc4)C[C@@](O)([C@@H](OC(=O)c4ccccc4)[C@H]21)C3(C)C | inactive | –
15 | CCCCN1CCCC[C@H]1C(=O)Nc1c(C)cccc1C | inactive | –
16 | CCC(=O)c1ccc(O)cc1 | inactive | –
17 | N[C@@H](CSCCCO)C(=O)O | inactive | –
18 | N[C@H](C(=O)O)c1ccc(O)cc1 | inactive | –
19 | CC(C(O)c1ccc(O)cc1)N1CCC(Cc2ccccc2)CC1 (stereo not given) | inactive | –
20 | COC(=O)[C@H]1[C@H]2C[C@@H]3c4[nH]c5cc(OC)ccc5c4CCN3C[C@H]2C[C@@H](OC(=O)COc2ccc(OC)cc2)[C@@H]1OC | inactive | –

Row | Compound | outcome | activity change
21 | CC(C)(C)[C@]1(O)CCN2C[C@H]3c4ccccc4CCc4cccc(c43)[C@@H]2C1 | inactive | –
22 | N[C@@H](CSSC[C@H](N)C(=O)O)C(=O)O | – | -4.86% [at 0.0343 µM]
23 | O=C1NC(=O)[C@@]2(CCOc3ccc(F)cc32)N1 | inactive | –
24 | NC(=O)c1ncn([C@@H]2O[C@H](CO)[C@@H](O)[C@H]2O)c1N | inactive | –
25 | O=C(O)Cc1sc(-c2ccccc2)nc1-c1ccc(Cl)cc1 | inactive | –
26 | Cn1cc[nH]c1=S | inactive | –
27 | O=c1[nH]c(=O)c2[nH]c(=O)[nH]c2[nH]1 | – | 1.46% [at 0.858 µM]
28 | CS(=O)(=O)c1ccc([C@@H](O)[C@@H](CF)NC(=O)C(Cl)Cl)cc1 | inactive | –
29 | CCN(CC)CCNC(=O)c1cc(Cl)c(N)cc1OC | inactive | –
30 | Cc1cc(C(C#N)c2ccc(Cl)cc2)c(Cl)cc1NC(=O)c1cc(I)cc(I)c1O (stereo not given) | inactive | –
31 | OC[C@H]1O[C@@H](O[C@@H]2[C@@H](CO)O[C@](O)(CO)[C@H]2O)[C@H](O)[C@@H](O)[C@H]1O | inactive | –
32 | Nc1ncnc2c1ncn2[C@@H]1O[C@H](CO)[C@@H](O)[C@H]1O | inactive | –
33 | C/C(=C(\CCOP(=O)(O)O)SC(=O)c1ccccc1)N(C=O)Cc1cnc(C)nc1N | – | -1.14% [at 0.431 µM]
34 | O=C1O[C@H](CO)[C@@H](O)[C@H](O)[C@H]1O | inactive | –
35 | O=C(Oc1ccccc1C(=O)O)c1ccccc1O | inactive | –
36 | Nc1cc(=O)[nH]c(N)n1 | inactive | –
37 | C[C@]12CC[C@@H]3c4ccc(O)cc4CC[C@H]3[C@@H]1CCC2=O | inactive | –
38 | CO/N=C(\C(=O)N[C@@H]1C(=O)N2C(C(=O)O)=C(CSc3nc(=O)c(O)nn3C)CS[C@H]12)c1csc(N)n1 | inactive | –
39 | O=C(O)COc1nn(Cc2ccccc2)c2ccccc12 | inactive | –
40 | CCN(CC)CCSC(=O)C(c1ccccc1)c1ccccc1 | inactive | –

From PubChem BioAssay (NCATS)
